Laboratory results published in PubChem BioAssay (Tox21).
Records with an inconclusive call do not appear. Some structures have more than one record in an assay (separate samples or runs), and their calls can disagree. Active and inactive are the calls of the source. Unless noted, calls follow the shape of the full dose curve.

Experiments:
[1] = Nuclear factor erythroid 2-related factor 2/antioxidant responsive element (Nrf2/ARE) small molecule agonists: luciferase reporter gene qHTS assay in human keratinocytes (AID 1919969); settings: KeratinoSens HaCaT ARE-luciferase, luminescence, 24 h; series mostly up to 92.4 µM; also: nearly all actives have a fitted effect of over 35% in size; also: potency is read from the fitted curve at half-maximal effect
[2] = molecular target: Gonadotropin-releasing hormone receptor (Homo sapiens) (UniProt P30968); assay: Human gonadotropin-releasing hormone receptor (GnRHR) small molecule agonists, calcium flux assay in GnRHR-HEK293 cells (AID 1920063); settings: calcium flux fluorescence, agonist mode; series mostly up to 57.6 µM; also: nearly all actives have a fitted effect of over 35% in size
Sequence of Gonadotropin-releasing hormone receptor (Homo sapiens) (P30968 whole entry, looked up): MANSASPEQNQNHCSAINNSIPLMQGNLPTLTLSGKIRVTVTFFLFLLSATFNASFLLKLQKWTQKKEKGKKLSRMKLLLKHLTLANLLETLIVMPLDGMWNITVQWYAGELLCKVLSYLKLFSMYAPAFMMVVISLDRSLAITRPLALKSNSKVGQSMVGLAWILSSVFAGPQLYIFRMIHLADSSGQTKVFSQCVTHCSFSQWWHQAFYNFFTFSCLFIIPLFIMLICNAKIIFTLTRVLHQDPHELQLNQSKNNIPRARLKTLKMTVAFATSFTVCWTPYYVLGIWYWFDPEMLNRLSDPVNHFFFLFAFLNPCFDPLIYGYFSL
Outline: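 HEK293 cells stably expressing human GnRHR were dye-loaded for 1 h at 37 C. Compound was added in agonist mode and fluorescence (Ex/Em 480/540) recorded kinetically for 3 min. Fifteen concentrations, triplicates.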

[3] = molecular target: KiSS-1 receptor (Homo sapiens) (UniProt Q969F8); assay: Human kisspeptin (KISS1R) small molecule agonists, calcium flux assay in KISS1R-HEK293 cells (AID 1920064; active = well fitted activation curve with a large enough effect in the repeat runs); settings: KISS1R-HEK293, calcium flux fluorescence, agonist; series mostly up to 76.8 µM
Sequence of KiSS-1 receptor (Homo sapiens) (Q969F8 whole entry, looked up): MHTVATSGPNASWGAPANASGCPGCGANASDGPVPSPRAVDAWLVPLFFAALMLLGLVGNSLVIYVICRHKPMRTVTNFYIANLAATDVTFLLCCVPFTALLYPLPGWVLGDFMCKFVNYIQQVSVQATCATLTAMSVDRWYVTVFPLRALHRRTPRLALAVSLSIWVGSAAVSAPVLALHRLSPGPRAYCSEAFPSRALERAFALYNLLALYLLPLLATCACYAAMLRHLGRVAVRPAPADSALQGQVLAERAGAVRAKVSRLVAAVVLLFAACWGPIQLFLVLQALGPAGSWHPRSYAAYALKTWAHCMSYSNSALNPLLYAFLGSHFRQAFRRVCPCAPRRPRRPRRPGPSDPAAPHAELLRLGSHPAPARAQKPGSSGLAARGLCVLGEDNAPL
Outline: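 HEK293 cells stably expressing human KISS1R were loaded with calcium dye for 1 h at 37 C, then given compound; fluorescence (Ex/Em 480/540) was read kinetically for 3 min. Fifteen concentrations, triplicate.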

[4] = G protein-coupled receptor (GPCR) small molecule agonists, calcium flux assay: HEK293 wild type cell line counter screen (AID 1920065); settings: HEK293 WT calcium flux, fluorescence, agonist mode; series mostly up to 57.6 µM
Outline: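 Wild-type HEK293 cells plated 18 h, loaded with calcium dye 1 h at 37 C, then compounds added in agonist mode (ATP as positive control). Kinetic fluorescence Ex/Em 480/540 recorded 3 min at 1 sec intervals; 15 concentrations, triplicate.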

[5] = p53 small molecule agonists, cell-based qHTS assay with rat liver microsomes (AID 1963578); settings: HCT-116 p53RE-bla, beta-lactamase ratio, 16 h; series mostly up to 66 µM
Outline: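 Metabolic activation by rat liver microsomes and NADPH, each 0.5 mg/mL final, added right after compounds to p53RE-bla reporter cells (4,000/well, plated 5 h earlier). 16 h at 37 C, then LiveBLAzer substrate for 2 h at room temperature in the dark; fluorescence read-out.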

[6] = p53 small molecule agonists, cell-based qHTS assay: qHTS cell viability counter screen (AID 1963581); settings: p53RE-bla HCT-116 viability, ATP luminescence, 16 h; series mostly up to 66 µM; also: nearly all actives have a fitted effect of over 45% in size
Outline: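 p53RE-bla HCT-116 cells, compounds added 5 h after plating and incubated 16 h at 37 C. Cytotoxicity measured in the same wells as intracellular ATP by CellTiter-Glo luminescence after 30 min at room temperature.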

[7] = molecular target: 5-hydroxytryptamine receptor 2A (Homo sapiens) (UniProt P28223); assay: 5-hydroxytryptamine receptor 2A (HTR2A) small molecule antagonists, cell-based qHTS assay (AID 1963586); settings: HTR2A-CHO cells, DOI-induced calcium flux, fluorescence; series mostly up to 61.5 µM; also: nearly all actives have a fitted effect of over 45% in size
Sequence of 5-hydroxytryptamine receptor 2A (Homo sapiens) (P28223 whole entry, looked up): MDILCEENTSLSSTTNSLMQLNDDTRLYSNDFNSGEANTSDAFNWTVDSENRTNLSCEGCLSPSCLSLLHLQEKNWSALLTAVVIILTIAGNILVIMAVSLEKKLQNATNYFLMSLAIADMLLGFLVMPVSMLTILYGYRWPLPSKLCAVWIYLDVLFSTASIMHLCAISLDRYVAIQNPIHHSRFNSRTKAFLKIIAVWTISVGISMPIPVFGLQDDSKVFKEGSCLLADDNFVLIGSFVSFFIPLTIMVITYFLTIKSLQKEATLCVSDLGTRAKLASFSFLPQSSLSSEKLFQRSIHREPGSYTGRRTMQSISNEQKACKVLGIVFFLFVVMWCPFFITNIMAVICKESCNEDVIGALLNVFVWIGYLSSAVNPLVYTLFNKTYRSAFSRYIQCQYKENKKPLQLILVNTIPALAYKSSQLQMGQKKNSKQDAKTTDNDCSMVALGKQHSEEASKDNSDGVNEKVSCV
Outline: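 Antagonist-mode intracellular calcium assay: DOI (4 nM) added after 5 min compound pre-incubation at room temperature to dye-loaded HTR2A-CHO cells. Fluorescence followed for 3 min, sampled every second.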

[8] = molecular target: 5-hydroxytryptamine receptor 2A (Homo sapiens) (UniProt P28223); assay: 5-hydroxytryptamine receptor 2A (HTR2A) small molecule agonists, cell-based qHTS assay (AID 1963587); settings: HTR2A-CHO cells, calcium flux fluorescence, agonist mode; series mostly up to 76.8 µM; also: nearly all actives have a fitted effect of over 30% in size
Outline: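 Kinetic calcium-flux fluorescence (2 min, 1 sec intervals) after compound addition in agonist mode. HTR2A-CHO cells were cultured 18 h, then dye-loaded 1 h at 37 C.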

[9] = molecular target: Muscarinic acetylcholine receptor M1 (Homo sapiens) (UniProt P11229); assay: Cholinergic receptor muscarinic 1 (CHRM1) small molecule antagonists, cell-based qHTS assay (AID 1963588); settings: CHRM1-CHO antagonist mode, calcium flux fluorescence; series mostly up to 61.5 µM; also: nearly all actives have a fitted effect of over 40% in size
Sequence of Muscarinic acetylcholine receptor M1 (Homo sapiens) (P11229 whole entry, looked up): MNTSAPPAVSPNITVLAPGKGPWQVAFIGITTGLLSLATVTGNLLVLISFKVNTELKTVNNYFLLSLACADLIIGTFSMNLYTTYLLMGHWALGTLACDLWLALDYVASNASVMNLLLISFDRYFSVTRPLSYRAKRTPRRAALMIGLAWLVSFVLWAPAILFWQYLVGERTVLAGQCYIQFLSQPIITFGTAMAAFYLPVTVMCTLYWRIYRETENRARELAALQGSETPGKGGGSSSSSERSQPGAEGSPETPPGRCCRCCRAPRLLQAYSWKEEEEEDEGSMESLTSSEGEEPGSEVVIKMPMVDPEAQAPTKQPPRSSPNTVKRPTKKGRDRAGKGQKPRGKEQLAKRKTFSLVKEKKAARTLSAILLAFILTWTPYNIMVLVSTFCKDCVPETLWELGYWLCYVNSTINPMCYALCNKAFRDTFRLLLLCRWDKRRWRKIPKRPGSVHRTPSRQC
Outline: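 CHRM1-CHO calcium-flux assay, antagonist mode. Cells were seeded 18 h, dye-loaded 1 h at 37 C and given compound for 5 min at RT, then acetylcholine was added at 50nM. FDSS fluorescence was read 3 min; 15 concentrations, three runs.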

[10] = molecular target: Muscarinic acetylcholine receptor M1 (Homo sapiens) (UniProt P11229); assay: Cholinergic receptor muscarinic 1 (CHRM1) small molecule agonists, cell-based qHTS assay (AID 1963589); settings: CHRM1-CHO cells, agonist mode, calcium flux fluorescence; series mostly up to 76.8 µM; also: nearly all actives have a fitted effect of over 35% in size
Outline: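 CHO cells stably expressing human CHRM1 were loaded with calcium dye for 1 h at 37 C, then compound was added in agonist mode. Intracellular calcium fluorescence was followed kinetically at 1 s intervals. Fifteen concentrations were tested in three independent runs.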

[11] = molecular target: Beta-2 adrenergic receptor (Homo sapiens) (UniProt P07550); assay: Adrenergic beta2 receptor (ADRB2) small molecule antagonists, cell-based qHTS assay (AID 1963592); settings: CHO-ADRB2 cells, isoproterenol-stimulated cAMP HTRF ratio, 0.5 h; series mostly up to 92.4 µM; also: nearly all actives have a fitted effect of over 50% in size
Sequence of Beta-2 adrenergic receptor (Homo sapiens) (P07550 whole entry, looked up): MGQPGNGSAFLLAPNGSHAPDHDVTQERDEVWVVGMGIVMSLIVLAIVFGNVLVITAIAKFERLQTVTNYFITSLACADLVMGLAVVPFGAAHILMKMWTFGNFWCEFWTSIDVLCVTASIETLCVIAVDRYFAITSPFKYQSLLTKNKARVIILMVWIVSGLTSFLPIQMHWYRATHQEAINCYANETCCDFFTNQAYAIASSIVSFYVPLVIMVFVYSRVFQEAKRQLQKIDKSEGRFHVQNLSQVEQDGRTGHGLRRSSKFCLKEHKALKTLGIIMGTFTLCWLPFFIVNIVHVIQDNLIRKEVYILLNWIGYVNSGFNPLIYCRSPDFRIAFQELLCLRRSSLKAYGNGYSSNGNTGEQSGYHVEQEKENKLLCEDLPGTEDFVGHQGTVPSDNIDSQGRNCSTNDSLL
Outline: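 Cells (CHO, stable ADRB2 overexpression) incubated 18-20hr at 37C; compounds added from DMSO; agonist mix (1nM isoproterenol, 100uM IBMX, 25uM Ro-20-1724) added; 0.5hr RT; d2-cAMP and anti-cAMP-cryptate added; 1hr RT; 665/615 nm read.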

[12] = molecular target: D(2) dopamine receptor (Homo sapiens) (UniProt P14416); assay: Dopamine D2 receptor (DRD2) small molecule agonists, cell-based qHTS assay (AID 1963594); settings: HEK293-DRD2 cAMP HTRF, agonist mode, 30 min; series mostly up to 92.4 µM; also: nearly all actives have a fitted effect of over 35% in size; also: potency is read from the fitted curve at half-maximal effect
Sequence of D(2) dopamine receptor (Homo sapiens) (P14416 whole entry, looked up): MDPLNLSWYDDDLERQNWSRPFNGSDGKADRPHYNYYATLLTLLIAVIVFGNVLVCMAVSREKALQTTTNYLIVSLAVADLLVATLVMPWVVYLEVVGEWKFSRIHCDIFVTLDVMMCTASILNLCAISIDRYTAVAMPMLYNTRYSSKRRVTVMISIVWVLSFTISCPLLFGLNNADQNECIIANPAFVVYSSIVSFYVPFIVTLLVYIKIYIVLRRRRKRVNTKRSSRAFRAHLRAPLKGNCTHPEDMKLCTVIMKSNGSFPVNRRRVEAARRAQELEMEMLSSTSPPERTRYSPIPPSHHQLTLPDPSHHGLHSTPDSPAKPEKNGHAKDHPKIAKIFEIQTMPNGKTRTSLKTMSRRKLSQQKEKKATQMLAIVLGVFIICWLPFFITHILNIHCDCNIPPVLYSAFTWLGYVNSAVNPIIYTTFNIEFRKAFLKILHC
Outline: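 cAMP accumulation in DRD2-HEK293 cells measured by HTRF after 1 h detection; compounds added 10 min before NKH477 (200nM […]) forskolin-analogue stimulation, 30 min at room temperature, with Ro20-1724 present at 0.1 mM final.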

[13] = molecular target: D(2) dopamine receptor (Homo sapiens) (UniProt P14416); assay: Dopamine D2 receptor (DRD2) small molecule antagonists, cell-based qHTS assay (AID 1963595; active = well fitted inhibition curve with a large enough effect in the signal ratio in the repeat runs, with a control signal flat; the % refers to the signal ratio; also: potency is read from the fitted curve at half-maximal effect); settings: HEK293-DRD2 cAMP HTRF antagonist mode; series mostly up to 92.4 µM
Outline: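 Cells were plated and grown for 24 h at 37 °C. Ro20-1724 (0.1 mM final) went in first, then compound for 10 min. NKH477 (200 nM) with quinpirole (12 nM) followed for 30 min at RT, then HTRF detection reagents for 1 h.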

[14] = p53 small molecule agonists, cell-based qHTS assay with human liver microsomes: qHTS cell viability counter screen (AID 1963579); settings: p53RE-bla HCT-116 viability, ATP luminescence, 16 h, HLM; series mostly up to 66 µM; also: nearly all actives have a fitted effect of over 45% in size
Outline: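 Metabolic activation used human liver microsomes and NADPH, both 0.5 mg/mL final, over 16 hours at 37 C on p53RE-bla cells (4,000/well). Cytotoxicity measured by CellTiter-Glo luminescence, 30 min at room temperature.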

[15] = p53 small molecule agonists, cell-based qHTS assay with rat liver microsomes: qHTS cell viability counter screen (AID 1963580); settings: p53RE-bla HCT-116 + rat microsomes, ATP viability, 16 h; series mostly up to 66 µM; also: nearly all actives have a fitted effect of over 45% in size; also: potency is read from the fitted curve at half-maximal effect
Outline: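 Intracellular ATP, by CellTiter-Glo luminescence, defines viability. HCT-116 p53RE-bla cells, 4,000 per well, were compound-treated in the presence of rat liver microsomes and NADPH for 16 h at 37 C.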

[16] = cAMP Responsive Elements (CRE) small molecule agonists, cell-based qHTS assay (AID 1963590); settings: CRE-bla HEK293T, beta-lactamase FRET ratio, 3 h; series mostly up to 92.4 µM
Outline: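 CRE-bla HEK 293T cells, 2,000/well in DMEM with 10% dialyzed FBS and 25 mM HEPES, pre-incubated 18 h at 37 C, then exposed to compound 3 h at 37 C. Beta-lactamase reporter read with LiveBLAzer B/G FRET substrate after 2 h at room temperature.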

[17] = cAMP Responsive Elements (CRE) small molecule antagonists, cell-based qHTS assay (AID 1963591; active = well fitted inhibition curve with a large enough effect in the signal ratio in the repeat runs, not every such curve was filed as active; the % refers to the signal ratio; also: potency is read from the fitted curve at half-maximal effect); settings: CRE-bla HEK293T, beta-lactamase FRET ratio; series mostly up to 92.4 µM
Outline: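 CRE-bla HEK293T cells plated 18 h, then given compound plus NKH477 at 0.25 uM final for 3 h at 37C. Beta-lactamase reporter read with LiveBLAzer B/G FRET substrate after 2 h at room temperature.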

[18] = molecular target: Beta-2 adrenergic receptor (Homo sapiens) (UniProt P07550); assay: Adrenergic beta2 receptor (ADRB2) small molecule agonists, cell-based qHTS assay (AID 1963593); settings: CHO-ADRB2 cells, cAMP HTRF, 30 min; series mostly up to 92.4 µM;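 also: CHO cells stably overexpressing human ADRB2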
Outline: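 CHO cells stably over-expressing ADRB2 were plated overnight at 37C, then dosed with compounds plus a stimulation mix containing 100uM IBMX and 25uM Ro-20-1724 for 0.5hr at room temperature. cAMP was measured by HTRF competition, 1hr.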

Measured: Potency

CN1CC[C@H](c2c(O)cc(O)c3c(=O)cc(-c4ccccc4Cl)oc23)[C@H](O)C1
active: [1] 0.0841 µM
inactive: [2] | [3] | [4] | [5] | [6] | [7] | [8] | [9] | [10] | [11] | [12] | [13]

CC(O)C1CCCCC1 (stereo not given)
inactive: [1] | [2] | [3] | [4] | [14] | [15] | [6] | [7] | [8] | [9] | [10] | [16] | [17] | [11] | [12] | [13]

O=C1CCCN1C1CCCCC1
inactive: [1] | [2] | [3] | [4] | [14] | [15] | [6] | [7] | [8] | [9] | [10] | [16] | [17] | [11] | [12] | [13]

OC(CCN1CCCCC1)(c1ccccc1)C1CCCCC1 (stereo not given)
inactive: [1] | [2] | [3] | [4] | [14] | [15] | [11] | [12]

Cc1ccc(-c2cc(C(F)(F)F)nn2-c2ccc(S(N)(=O)=O)cc2)cc1
60.9 µM (active) and inactive: [13]
36.2 µM (active) and inactive: [15]
inactive: [1] | [2] | [3] | [4] | [14] | [6] | [18] | [12]

C=CC(C)(C)CC(=O)OC
inactive: [1] | [2] | [3] | [4] | [14] | [15] | [7] | [8] | [10] | [16] | [11] | [12] | [13]

CC(=O)Nc1ccc(OC(=O)c2ccccc2OC(C)=O)cc1
inactive: [1] | [2] | [3] | [4] | [14] | [15] | [6] | [7] | [8] | [9] | [10] | [16] | [17] | [11] | [18] | [12] | [13]

CCCC(=O)OC/C=C(\C)CCC=C(C)C
inactive: [1] | [2] | [3] | [4] | [14] | [15] | [6] | [7] | [8] | [9] | [10] | [16] | [17] | [11] | [12] | [13]

CCN(CC)CCOc1ccc2c(c1)C(=O)c1cc(OCCN(CC)CC)ccc1-2
inactive: [2] | [3] | [4] | [14] | [15] | [6] | [7] | [8] | [9] | [10] | [16]
active: [1] 33.5 µM | [17] 29.8 µM

CC(C)C[C@H]1C(=O)N2CCC[C@H]2[C@]2(O)O[C@](NC(=O)[C@@H]3C=C4c5cccc6[nH]c(Br)c(c56)C[C@H]4N(C)C3)(C(C)C)C(=O)N12
inactive: [1] | [2] | [3] | [4] | [14] | [15] | [6] | [16] | [17] | [13]
active: [12] 0.0923 µM

CN(Cc1ccc(C(C)(C)C)cc1)Cc1cccc2ccccc12
inactive: [1] | [2] | [3] | [4] | [14] | [15] | [6] | [17] | [18] | [12] | [13]

O=C(NO)C1(NS(=O)(=O)c2ccc(Oc3ccc(F)cc3)cc2)CCOCC1
inactive: [1] | [2] | [3] | [4] | [14] | [15] | [6] | [7] | [8] | [9] | [10] | [16] | [17] | [11] | [12] | [13]

CC(C)(C)C(=O)CCc1ccc(Cl)cc1
inactive: [1] | [2] | [3] | [4] | [14] | [15] | [7] | [8] | [9] | [10] | [16] | [17] | [11] | [12] | [13]

Brc1cc(-c2ccc(Br)c(Br)c2Br)cc(Br)c1Br
inactive: [1] | [2] | [3] | [4] | [14] | [15] | [6] | [7] | [8] | [9] | [10] | [17] | [11] | [18] | [12] | [13]

NC(=O)c1c(Cl)cccc1Cl
inactive: [1] | [2] | [3] | [4] | [14] | [15] | [6] | [9] | [10] | [16] | [11] | [18] | [12] | [13]
